About 14,000 (4.5%) of roughly 310,000 compounds showed an effect of 50% or more. The effect is printed as a negative number. What follows is part of a selection rich in strong results, with near analogues and random picks from the rest.
What follows are molecules tested against human ether-à-go-go-related gene (hERG) potassium channel (human, UniProt Q12809) (assay: primary screen, population patch clamp on CHO cells stably expressing hERG; higher = less effect of the substance).
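Note: peak tail current of the secondary pulse compared with the same well before compound.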

human ether-à-go-go-related gene (hERG) potassium channel, sequence (Q12809 whole entry, looked up): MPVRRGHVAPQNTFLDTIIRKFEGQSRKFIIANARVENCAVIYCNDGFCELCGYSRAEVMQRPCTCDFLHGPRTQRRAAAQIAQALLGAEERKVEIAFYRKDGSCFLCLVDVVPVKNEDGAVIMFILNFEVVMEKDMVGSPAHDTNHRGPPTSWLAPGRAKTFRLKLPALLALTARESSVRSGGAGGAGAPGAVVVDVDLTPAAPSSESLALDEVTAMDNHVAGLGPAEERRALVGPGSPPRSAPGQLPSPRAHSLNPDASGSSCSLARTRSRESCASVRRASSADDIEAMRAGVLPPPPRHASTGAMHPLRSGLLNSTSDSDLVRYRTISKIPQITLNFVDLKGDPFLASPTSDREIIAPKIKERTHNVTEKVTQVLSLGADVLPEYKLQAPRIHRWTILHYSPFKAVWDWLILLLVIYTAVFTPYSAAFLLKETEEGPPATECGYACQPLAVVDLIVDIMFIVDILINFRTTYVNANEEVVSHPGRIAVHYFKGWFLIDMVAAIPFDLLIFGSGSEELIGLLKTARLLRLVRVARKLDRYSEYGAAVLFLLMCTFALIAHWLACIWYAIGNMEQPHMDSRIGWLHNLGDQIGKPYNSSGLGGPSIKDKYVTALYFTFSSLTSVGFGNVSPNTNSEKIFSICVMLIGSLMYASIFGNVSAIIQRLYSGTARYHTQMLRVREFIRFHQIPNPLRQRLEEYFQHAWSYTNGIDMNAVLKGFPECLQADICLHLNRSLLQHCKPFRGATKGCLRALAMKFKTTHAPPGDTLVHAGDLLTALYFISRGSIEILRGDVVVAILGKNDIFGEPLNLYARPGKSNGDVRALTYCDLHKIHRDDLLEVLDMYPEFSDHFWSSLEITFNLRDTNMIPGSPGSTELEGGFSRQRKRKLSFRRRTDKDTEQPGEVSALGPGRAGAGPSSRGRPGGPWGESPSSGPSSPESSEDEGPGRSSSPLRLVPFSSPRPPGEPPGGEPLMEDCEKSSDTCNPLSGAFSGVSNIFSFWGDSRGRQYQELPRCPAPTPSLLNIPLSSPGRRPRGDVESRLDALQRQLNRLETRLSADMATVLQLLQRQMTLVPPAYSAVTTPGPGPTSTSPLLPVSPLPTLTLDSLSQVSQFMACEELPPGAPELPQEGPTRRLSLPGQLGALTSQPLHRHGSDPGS

| SMILES | hERG current change (%, negative = inhibition) at 10uM |
| --- | --- |
| Cc1noc(C)c1C(=O)Nc1nc(-c2ccccc2Cl)cs1 | -0.869% |
| O=C(CCCC1=NS(=O)(=O)c2ccccc2N1)N1CCN(c2ccccc2)CC1 | -1.79% |
| Cc1c(C(=O)Nc2ccc(F)cc2)sc2ncn(CC(=O)N3CCCCC3)c(=O)c12 | 1.43% |
| CC(C)(C)c1ccc(-n2nc(C(N)=O)c(O)cc2=O)cc1 | 12.9% |
| O=C(CSCc1ccc(F)cc1)NCc1ccc(F)cc1 | -24.7% |
| COc1ccc2nc(Nc3nc4cc5c(cc4s3)OCO5)sc2c1 | 6.67% |
| C(=N\Nc1nc(-c2ccccc2)cs1)/c1cccs1 | 18.5% |
| COc1cc2c(cc1OC)C(C)N(CCN1C(=O)c3ccccc3C1=O)CC2 (stereo not drawn) | 17.5% |
| CCCCCn1c(N2CCN(Cc3ccccc3)CC2)nc2c1c(=O)[nH]c(=O)n2C | -74.8% |
| O=C(c1cc(F)c(F)cc1Cl)N1CCN(c2ncccn2)CC1 | 16.4% |
| CCN(C(=O)COC(=O)c1cc([N+](=O)[O-])ccc1N1CCOCC1)c1ccccc1 | -34.3% |
| Cc1ccc(S(=O)(=O)Nc2ccccc2C(=O)Nc2nc(-c3ccc(F)cc3)cs2)cc1 | 9.22% |
| CCOc1ccc(-n2ccnc2SCC(=O)N2CCCc3ccccc32)cc1 | -13.7% |
| CCc1nnc(NC(=O)CSc2nnc(-c3ccoc3C)n2-c2cccc(C)c2)s1 | -58.3% |
| CCN(CC)c1ccc(/C=C2\NC(=O)NC2=O)cc1 | 19.5% |
| CCCN1CCC(NCc2cn(C)nc2-c2ccc(Oc3ccccc3)cc2)CC1 | -66.1% |
| O=C(CSc1nc(CCC2CCCC2)nc2ccccc12)NCc1ccc2c(c1)OCO2 | 15% |
| CCOS(=O)(=O)[O-].CC[n+]1c(/C=C/Nc2ccccc2)oc2ccc(OC)cc21 | -77.2% |
| O=C(N/N=C/c1ccc(O)cc1)c1cc(-c2ccccc2)nc2ccccc12 | 11.2% |
| CC(=O)N1CCC2(CC1)CC(=O)c1cc(OCC(=O)N3CCC4(CC3)OCCO4)ccc1O2 | 18.5% |
| CC(=O)c1ccc(N2CCN(CC(=O)NCc3ccccc3)CC2)cc1 | -44.3% |
| CCC(=O)c1ccc(N2CCN(C(=O)COc3ccc(F)cc3)CC2)c(F)c1 | -73.4% |
| COc1ccc(-n2nnnc2/C=C\Nc2ccc(C)cc2)cc1 | 16% |
| Cc1cc(N)n2nc(-c3ccc(C(C)(C)C)cc3)cc2n1 | 8.26% |

| SMILES | hERG current change (%, negative = inhibition) at 10uM |
| --- | --- |
| Cc1cccn2c(NCc3ccc4c(c3)OCO4)c(-c3ccc(O)cc3)nc12 | -22.6% |
| NC(=O)N/N=C/c1cc(Br)ccc1OCC(=O)NCc1ccccc1 | -6.43% |
| Cc1ccccc1OCCC(=O)OCC(=O)NCCNC(=O)COC(=O)CCOc1ccccc1C | 4.47% |
| COc1ccc(CCNC(=O)CCCCCN2C(=O)c3ccccc3C2=O)cc1 | -28.6% |
| COC(=O)[C@H](Cc1ccccc1)NC(=O)N1CCCCCC1 | 13.5% |
| CCCCCCn1nc(C(=O)N(CCOC)c2c(N)n(CCCC)c(=O)[nH]c2=O)c2ccccc2c1=O | -1.87% |
| COc1ccccc1NC(=O)Nc1nc(CC(=O)Nc2cccc(F)c2)cs1 | -3.26% |
| N#CCCN(C(=O)Nc1ccc(Cl)c(Cl)c1)c1ccccc1 | -0.506% |
| Cc1cccc(NC(=O)C2C(c3ccccc3)C2(Cl)Cl)c1 (stereo not drawn) | -5.35% |
| COc1ccc(-c2oc3ccccc3c(=O)c2OC(C)=O)cc1 | -11.3% |
| S=c1nc(C2CCCCC2)n(-c2ccccc2)[nH]1 | 15.6% |
| CCn1c(C)c(C(=O)O)c2cc(OC)ccc21 | 6.41% |
| COc1ccc(/C=N/NC(=O)c2ccccc2NC(=O)c2ccco2)c(OC)c1 | 15.3% |
| COc1ccc(OC)c(S(=O)(=O)NCc2ccccn2)c1 | 11.9% |
| Cc1ccc2nc(/N=C(\N)NC(=O)NC3CCCCC3)nc(C)c2c1 | -76.4% |
| O=C(/C=C/c1ccc(F)cc1)NC(=S)Nc1ccccc1C(=O)NC1CCCCC1 | 2.56% |
| O=C(N/N=C\c1cn[nH]c1-c1ccccc1)c1ccc([N+](=O)[O-])cc1 | -64.9% |
| CC(NS(=O)(=O)c1ccc(Br)cc1)C(c1cccs1)N1CCN(C)CC1 (stereo not drawn) | -53.2% |
| COc1ccc(NC(=O)COC(=O)c2cc([N+](=O)[O-])ccc2N2CCOCC2)cc1 | -29.3% |
| C/C(=N\NC(=O)CN1CCN(Cc2ccccc2)CC1)c1cccs1 | -50.9% |
| CCCNC(=O)C(Cc1cccc(C#N)c1)NC(=O)c1ccc(C#N)cc1 (stereo not drawn) | -55.9% |
| CC(=O)Nc1cccc(C(=O)OC(C)C(=O)NC(=O)NC2CCCCC2)c1 (stereo not drawn) | 3.89% |
| CCc1nnc(NC(=O)C2CCN(c3cnccn3)CC2)s1 | 4.24% |
| CCc1nc2ccccc2n1CCc1ccccc1.Cl | -16.6% |
